# An excerpt weighted towards active compounds, which were near 1.1% of everything screened.
# MOR-DOR ag: agonists of OPRM1-OPRD1 heterodimerization, primary screen, cell-based, luminescence. 340,000 tested, 0.3% active. cells. activation, % at 9.3 µM. Mu-type opioid receptor (Homo sapiens) + Delta-type opioid receptor (Homo sapiens), …;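 note: 0% = vehicle-treated cells and 100% = reference agonist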
# HTR5A inv ctr: HTR5A inverse agonists in luminescence cell assay, primary screen, counter-screen for OPRM1-OPRD1 heterodimer inverse agonist project, full-deck HTS; 5-hydroxytryptamine receptor 5A (Homo sapiens), P47898; HTR5A cell line, inverse agonism; inhibition, % at 9.3 µM; 340,000 tested, 0.083% active; AID 504634, 2011; in the data active = inhibition mostly above about 23%, no sharp cut-off; inactive = mostly below about 18%;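 note: 0% = cells with DMSO and 100% = no-cell wells with DMSO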
# HTR5A ag: HTR5A agonists in luminescence cell assay, primary screen, counter-screen for OPRM1-OPRD1 heterodimer agonist project, full-deck HTS. 340,000 tested, 0.61% active. activation, % at 9.3 µM. 5-hydroxytryptamine receptor 5A (Homo sapiens), P47898. cell-based; in the data active = activation mostly above about 9.5%, no sharp cut-off; inactive = mostly below about 7.6%;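 note: 0% = cells with vehicle only and 100% = reference agonist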
# MOR-DOR inv ag: inverse agonists of MOR-DOR heterodimerization, primary screen, cell-based, luminescence; inhibition, % at 9.3 µM; 340,000 tested, 0.21% active; cell-based MOR-DOR heterodimer luminescence, inverse agonism; AID 504357, 2011; in the data active = inhibition above about 22%, passing the limit was not always enough;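 note: 0% = cells with DMSO and 100% = wells without cells with DMSO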
# OPRM1-D1 ag cf: agonists of MOR-DOR heterodimerization, confirmation, cell-based, luminescence | AID 504904, 2011 | cells, luminescence complementation | shares compounds with MOR-DOR ag | 830 tested, 45% active | activation, % at 9.3 µM;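 note: 0% = vehicle-treated cells and 100% = reference agonist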
# HTR5A ag counter: HTR5A agonists in cells, counter-screen for OPRM1-OPRD1 heterodimer agonist project, cell-based, luminescence | shares compounds with MOR-DOR ag | HTR5A agonist counterscreen | activation, % at 9.3 µM | 830 tested, 8% active; in the data active = activation above about 17%;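 note: 0% = vehicle-treated cells and 100% = reference agonist response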
# An asterisk follows results filed as active; i = inactive; . = no result shown. Cut-off read from the data, not from the text of the source, unless noted: active = activation above about 18%; inactive = the rest.
SMILES,MOR-DOR ag,HTR5A inv ctr,HTR5A ag,MOR-DOR inv ag,others
CCC1(CC)C(=O)NC(=O)N(CCc2ccccn2)C1=O,-2,13,-3,9,
CC(C)(O)C1C2OC(=O)C1C1(O)CC3OC34C(=O)OC2C14C (centres undefined),3,12,-3,-15,
CCC(=O)OC1(c2cccc(C)c2)CC(C)N(C)CC1C (centres undefined),64*,3,-1,-313,OPRM1-D1 ag cf=66*;HTR5A ag counter=0
N#CC1c2ccccc2-n2nncc2CN1Cc1cc(Cl)cc(Cl)c1 (centres undefined),-2,28,-8,9,
COC12CCC3(CC1C(C)(O)C(C)(C)C)[C@H]1Cc4ccc(O)c5c4[C@@]3(CCN1CC1CC1)C2O5 (some centres undefined),.,-10,4,.,HTR5A ag counter=53*
CC(=O)O[C@@H]1CC[C@]2(C)C3CC[C@@]4(C)C(C[C@@H](O)[C@@H]4O)C3[C@@H](OC(C)=O)C[C@H]2C1 (some centres undefined),-2,-3,1,10,
CN1C(=O)NC(=O)C(N=Nc2ccc(Cl)cc2)C1=O (centres undefined),-3,0,0,17,
C[C@@H]1O[C@@H](O[C@H]2C[C@@H](O)[C@]3(CO)[C@H]4[C@H](O)C[C@]5(C)[C@@H](C6=CC(=O)OC6)CC[C@]5(O)[C@@H]4CC[C@]3(O)C2)[C@H](O)[C@H](O)[C@H]1O,70*,-33,30*,-386,OPRM1-D1 ag cf=79*;HTR5A ag counter=6
C[C@]12CC[C@H]3[C@@H](CC[C@]4(O)C[C@@H](O)CC[C@]34C=O)[C@@]1(O)CC[C@@H]2C1=CC(=O)OC1,70*,-71,20,-376,OPRM1-D1 ag cf=0;HTR5A ag counter=0
C[C@H]1O[C@@H](OC2CC[C@]3(C=O)[C@H]4CC[C@]5(C)[C@@H](C6=CC(=O)OC6)CC[C@]5(O)[C@@H]4CC[C@]3(O)C2)CC2OC(C)(C)OC21 (some centres undefined),73*,-127,33*,-420,OPRM1-D1 ag cf=-2;HTR5A ag counter=-2
COC(=O)C1=CO[C@@H](C)[C@@H]2CN(CCc3c[nH]c4ccccc34)CC[C@H]12,92*,-13,-8,i,OPRM1-D1 ag cf=123*;HTR5A ag counter=1
CC(=O)[C@H]1CCC2C3CC[C@H]4C[C@@H](O)CC[C@]4(C)C3CC[C@@]21C (some centres undefined),-1,14,-4,4,
COc1ccc(S(=O)(=O)N2Cc3cnnn3-c3ccccc3C2C#N)cc1 (centres undefined),-2,7,-2,8,
CCC1C(c2cc(OC)c(OC)c(OC)c2)c2cc3c(cc2OC1N1CCCC1)OCO3 (centres undefined),0,-20,5,1,
CN(C)C(CNC(=O)Cc1c(Cl)cccc1Cl)c1ccccc1 (centres undefined),145*,-3,1,i,OPRM1-D1 ag cf=1;HTR5A ag counter=4
c1ccc(C2(N3CCCCC3)CCCCC2)cc1,374*,18,-8,i,OPRM1-D1 ag cf=346*;HTR5A ag counter=-2
O=C1NC(=O)C(Nc2ccccc2)C(=O)N1,-2,3,-1,7,
COc1ccc(C(CN(C)C)C2(O)CCCCC2)cc1 (centres undefined),-2,-18,-3,12,
Cc1cccc(OCC(=O)N2CCN(Cc3ccc4c(c3)OCO4)CC2)c1,-3,-2,1,17,
COC(=O)C1=C(c2ccc(OC(F)(F)F)cc2)C[C@@H]2CC[C@H]1N2C(=O)NCCOc1ccc(OC)cc1,-1,-4,2,7,
COC1CCC(OC2CC(C3(C)CCC4(CC(O)C(C)C(C(C)/C=C(\C)C(=O)C(C)CC(C)C(=O)O)O4)O3)OC3(OC(C4OC(O)(CO)C(C)CC4C)CC3C)C2C)OC1C (centres undefined),19*,-30,8,-84,
COc1ccc(CNCCc2c[nH]c3ccccc23)c(OC)c1C,21*,-25,7,-95,OPRM1-D1 ag cf=48*;HTR5A ag counter=15
CCOC(=O)C1(c2ccccc2)CCN(CCC(=O)Nc2ccc(F)cc2)CC1,131*,-13,1,-492,OPRM1-D1 ag cf=153*;HTR5A ag counter=0
CC(=O)O[C@H]1CCC2C3CC[C@H]4[C@@H](O)[C@H](O)CC[C@]4(C)C3CC[C@@]21C (some centres undefined),-1,7,-2,3,
CCC(=O)OC(Cc1ccccc1)(c1ccccc1)[C@H](C)CN(C)C (some centres undefined),81*,-22,9,-326,OPRM1-D1 ag cf=80*;HTR5A ag counter=-5
CC1CC2(O)c3no[n+]([O-])c3CCC2N1O (centres undefined),-5,24,-2,25,

# Compound activity from PubChem.
